Screens deposited in PubChem by National Center for Advancing Translational Sciences (NCATS).
Shiga inhibitor: A qHTS for Small Molecule Inhibitors of Shiga Toxin. inhibition, % at 38.7 µM. AID 2315, 2010. Vero cells, Shiga toxin protein synthesis inhibition reporter. 290,000 tested, 9.2% active; in the data active means inhibition mostly above about 28%, no sharp cut-off; inactive means mostly below about 43%
Pf growth 48h: Primary qHTS for delayed death inhibitors of the malarial parasite plastid, 48 hour incubation | AID 504832, 2011 | Potency, µM (highest dose often 28.7 µM), most hits filed as inhibitors | 310,000 tested, 5.9% active | P. falciparum luciferase growth in erythrocytes, 48 h
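Firefly luciferase activity from engineered P. falciparum reports growth; inhibitors lower the luminescent signal. Cultures contained 2% hematocrit erythrocytes at 0.1% final parasitemia.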
CHX counter: Cycloheximide Counterscreen for Small Molecule Inhibitors of Shiga Toxin; cell reporter, cycloheximide protein synthesis inhibition counterscreen; max response, %; 300,000 tested, 12% active; in the data active means max response mostly above about 13%, no sharp cut-off; inactive means mostly below about 14%; further: read at 38.3 µM for the half of the compounds with a filed dose
HCMV antiviral: qHTS Assay for inhibitors of the human cytomegalovirus (HCMV); HFF cells, HCMV-luciferase reporter, 72 h; active compounds read low; activity change, negative = inhibition, % at 57.5 µM; 410,000 tested, 4.5% active; AID 1259415, 2018; in the data active means activity change below about -60%; inconclusive means no clear call, values can overlap the other calls; inactive means above about -39%
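Luciferase read-out from HCMV-luciferase-infected HFFs (MOI 1 PFU/cell) 72 h post infection at 37C; compounds added after 16 h cell attachment; activity normalized between buffer-only basal and Salinomycin (10uM) inhibitor controls.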
HCV inh: qHTS Assay for Inhibitors of Hepatitis C Virus (HCV); Huh7.5.1 HCVcc-Cre infection, luciferase reporter, 44 h; Potency, µM (series often up to 41.8 µM), actives largely listed as inhibitors; 340,000 tested, 3.4% active; AID 651820, 2012
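Compounds are dispensed onto cells plated 4 h earlier at 1,000 per well, with HCVcc-Cre virus (about 0.5 moi) added next. Following 44 h of culture, luminescent signal is measured for 15 sec after 15 min with substrate at room temperature.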
Pf growth 96h: Primary qHTS for delayed death inhibitors of the malarial parasite plastid, 96 hour incubation; P. falciparum luciferase reporter growth, 96 h; Potency, µM (doses to about 28.7 µM), usual class: inhibitors; 320,000 tested, 6.9% active
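P. falciparum expressing integrated firefly luciferase, in erythrocytes at 2% hematocrit, 0.05% parasitemia, incubated with compounds 96 h at 37 C, 5% CO2. Growth inhibition read as loss of luminescence; two-generation exposure targets delayed-death apicoplast inhibitors.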
Of the large screens only hits and unclear results are named; the others gave an inactive call. Hits are enriched below; roughly 21% of the tested compounds scored in any of these assays. Unless noted, the call rests on the fitted dose curve; in most records, active means well fitted inhibition curve with a large enough effect; inconclusive means small, poorly fitted or top-dose-only effect, or another doubt; inactive means no such curve, though single readings can be large or run the other way.

Cc1nn(-c2ccccc2)c2c1P(=O)(O)/C(=C1\N(C)c3ccccc3C1(C)C)C=N2	Pf growth 48h 2.1µM, HCV inh inconclusive, Pf growth 96h 8.3µM
O=C(NCc1ccccc1)C(c1ccc(C(F)(F)F)cc1)n1c(=O)c(-c2ccco2)nc2ccccc21 (stereo not drawn)	none (no result: Shiga inhibitor, Pf growth 48h, CHX counter, HCV inh, Pf growth 96h)
Cc1ccc(OCCn2cc(/C(N)=N/O)c3ccccc32)cc1C	HCV inh inconclusive
C/C(=N\NC(=O)c1cccc(S(=O)(=O)Nc2ccc(C)cc2C)c1)c1ccncc1	HCV inh inconclusive, Pf growth 96h inconclusive (no result: Shiga inhibitor, CHX counter)
O=C1N/C(=N/NC(=O)c2cccc3ccccc23)S/C1=C\c1ccccc1OCc1ccccc1	Pf growth 96h inconclusive
CN1CCN(C(=O)/C=C/c2cn(-c3ccccc3)nc2-c2ccc3c(c2)OCCO3)CC1	Pf growth 48h 12µM, HCV inh inconclusive, Pf growth 96h inconclusive
O=C(CN1C(=O)C2C3CCC(C3)C2C1=O)NCc1ccco1 (stereo not drawn)	Shiga inhibitor 43
O=C1NC(Cc2c[nH]c3ccccc23)C(=O)N1CCOc1ccc(F)cc1 (stereo not drawn)	none
Cc1nn(-c2ccccc2)c(N2CCCC2)c1/C=N/NC(=O)C1CC1	Pf growth 48h 10µM, HCMV antiviral -61, HCV inh inconclusive, Pf growth 96h 12µM
Cc1nn(-c2ccccc2)c(C)c1/C=N/NC(=O)c1cc(O)cc(O)c1	Pf growth 48h inconclusive, Pf growth 96h inconclusive
COc1cccc(-c2cc(C(F)(F)F)nc(N3CCOCC3)n2)c1	HCV inh inconclusive
O=C(NC1CCCC1)C(c1ccncc1)N(Cc1ccco1)C(=O)c1ccc(-c2ccccc2)[nH]1 (stereo not drawn)	Pf growth 48h inconclusive
CC(=O)N1CCN(S(=O)(=O)c2c(C)n(C)c(=O)n(C)c2=O)CC1	HCMV antiviral inconclusive
COc1ccc(-n2cc(CNCCCn3ccnc3)c(-c3ccccc3Cl)n2)cc1	Pf growth 48h 1.5µM, HCV inh inconclusive
O=C(c1ccc(Br)cc1)c1cc(-c2ccccn2)c(N2CCOCC2)s1	Pf growth 48h inconclusive, HCV inh inconclusive
Fc1ccc2[nH]c3c(N4CCN(c5ccccc5)CC4)ncnc3c2c1	Pf growth 48h 13µM, HCMV antiviral -97, HCV inh 7.9µM, Pf growth 96h 12µM
COc1cccc(C2C(C#N)=C(N)SC(c3ccccc3)C2[N+](=O)[O-])c1 (stereo not drawn)	Pf growth 48h 10µM
Cc1ccc(NC(=S)NC(=O)c2ccccc2)cc1NC(=S)NC(=O)c1ccccc1	Shiga inhibitor 54, CHX counter 24
COc1ccccc1OCCCn1cc(C(=O)C2CC2)c2ccccc21	Pf growth 48h 12µM, HCMV antiviral inconclusive, HCV inh inconclusive, Pf growth 96h inconclusive
COc1ccc(C)cc1NC(=O)CN1C(=O)COc2ccc(C)cc21	Pf growth 96h 5.2µM
Fc1ccc(-n2cc(CNCCc3ccccn3)c(-c3ccccc3Cl)n2)cc1	Pf growth 48h 8.3µM
COc1ccccc1NC(=O)CN1C(=O)COc2ccc(C)cc21	HCMV antiviral inconclusive
CCOc1ccc(C(C(=O)NC2CCCC2)N(CCCO)C(=O)c2ccc(-c3ccccc3)[nH]2)cc1 (stereo not drawn)	Shiga inhibitor 60, Pf growth 48h inconclusive
Cc1nn(-c2ccccc2)c(N2CCCC2)c1/C=N/NC(=O)c1ccccc1O	Pf growth 48h 8.3µM, HCV inh inconclusive, Pf growth 96h 13µM
Cc1cc(C)c2c(N)c(C(=O)N/N=C/c3ccccc3)sc2n1	Shiga inhibitor 121, CHX counter 59
Cc1nn(-c2ccccc2)c(C)c1/C=N/n1cnnc1	Pf growth 96h inconclusive
CC(C(=O)NCc1ccccc1F)n1ccc2cc(S(=O)(=O)N3CCCC3)ccc21 (stereo not drawn)	none (no result: Shiga inhibitor, Pf growth 48h, CHX counter, HCV inh, Pf growth 96h)
CN[C@H](C)CCC=C(C)C	Pf growth 48h 0.15µM, Pf growth 96h inconclusive (no result: Shiga inhibitor, CHX counter, HCMV antiviral, HCV inh)
CCc1cccc(CC)c1NC(=O)CN1CCN(S(=O)(=O)c2ccccc2)CC1	Pf growth 48h inconclusive, HCV inh inconclusive
Cc1cccn2c(Nc3ccccc3)c(-c3cccs3)nc12	HCMV antiviral -61 (no result: Shiga inhibitor, Pf growth 48h, CHX counter, HCV inh, Pf growth 96h)
O=C1NC(Cc2c[nH]c3ccccc23)C(=O)N1Cc1ccc(CN2C(=O)NC(Cc3c[nH]c4ccccc34)C2=O)cc1 (stereo not drawn)	Pf growth 48h 5.2µM
N#CC1=C(N)Oc2n[nH]c(-c3ccccc3)c2C12C(=O)Nc1ccccc12 (stereo not drawn)	none
c1ccc2cc(CSCc3nc4ccccc4[nH]3)ccc2c1	Pf growth 48h 13µM, HCMV antiviral inconclusive, HCV inh inconclusive, Pf growth 96h inconclusive
O=C(Cn1c2[n+](c3ccccc31)CC(O)CS2)c1ccccc1 (stereo not drawn)	Pf growth 48h 2.1µM
CCOc1ccc(Oc2c(/C=N/NC(=O)C3CC3)c(C)nn2-c2ccccc2)cc1	Pf growth 48h 3.3µM, HCV inh inconclusive, Pf growth 96h inconclusive
CCC(=O)c1ccc(OCC(=O)OCC(=O)Nc2sccc2C(N)=O)cc1	none
COc1ccc2c(c1)CCC(=O)[C@H](O)C[C@H](c1ccccc1)OC2=O	none (no result: Shiga inhibitor, Pf growth 48h, CHX counter, HCV inh, Pf growth 96h)
O=C(COc1ccc2ccccc2c1)N1CCN(c2ccccc2O)CC1	Pf growth 48h inconclusive
Cc1cc(C)c2cccc(NC(=S)NC(=O)c3ccccc3)c2n1	Pf growth 48h 10µM, HCV inh inconclusive, Pf growth 96h 1.9µM
Cc1ccc(N2CC(C(=O)N/N=C/c3c(F)cccc3Cl)CC2=O)cc1 (stereo not drawn)	Pf growth 96h inconclusive
O=C(CN1C(=O)COc2ccccc21)c1ccc(Cl)cc1	Pf growth 96h 10µM
O=c1[nH]c2ccccc2n1C1CCN(C(CCc2ccccc2)c2nnnn2-c2ccc3c(c2)OCCO3)CC1 (stereo not drawn)	HCMV antiviral -104 (no result: Shiga inhibitor, Pf growth 48h, CHX counter, HCV inh, Pf growth 96h)
CCN1CCC(CNCc2cn(-c3ccc(OC)cc3)nc2-c2ccccc2Cl)C1 (stereo not drawn)	Pf growth 48h 2.1µM, HCMV antiviral -71, HCV inh 11µM, Pf growth 96h inconclusive
